experiment: inhibition of PAO1 biofilm formation – strain PAO1, LB-PBS medium, absorbance 600 nm, primary screen (AID 1176); also: test concentration not given here; conditions: P. aeruginosa PAO1 growth/biofilm, A600, 12 h; higher = more signal; call rule not given here

z-score, inactive:
O=C1c2ccccc2[C@](Cc2ccccc2I)(C(=O)NCCN2CCOCC2)[C@H](c2ccc(CO)cc2)N1Cc1ccccc1 0.186
CN(C)CCCCNC(=O)[C@H]1C[C@H]2C(=O)N3CCC[C@H]3C(=O)N2[C@H]1c1ccc(O)cc1 1.99
C=C(CCCC)C(=O)CC[C@@H](OC(=O)c1ccccc1-c1ccccc1C(=O)O)c1cccc(OCCO)c1 0.543
C=C(C(=O)CC[C@H](OC(=O)c1cccnc1)c1ccc(CO)o1)C(C)C 0.354
COc1ccc(C#Cc2ccc3c(c2)[C@]2(C(=O)N3)[C@H](C(=O)N3CCc4cc(OC)c(OC)cc4C3)[C@H]3C(=O)O[C@H](c4ccccc4)[C@H](c4ccccc4)N3[C@@H]2c2ccc(O)cc2)cc1 1.45
[N-]=[N+]=NCc1ccccc1C[C@@]1(C(=O)N2CCCCC2)N=C(c2ccc(OCCCO)cc2)O[C@@H]1c1ccccc1N=[N+]=[N-] 0.509
C=C[C@@H](COC(C)=O)NS(=O)(=O)c1ccc(Br)cc1 -0.152
CCOC(=O)C[C@H]1[C@H](OC(=O)c2ccc(-c3ccccc3)cc2)[C@@H](NC(=O)c2ccc3ccccc3c2)c2cc(OCCCO)ccc2N1C(=O)c1ccc2ccccc2n1 0.927
CC(C)(C)OC(=O)CC[C@]1(C(=O)NCCN2CCOCC2)N=C(c2ccc(OCCCO)cc2)O[C@H]1c1ccccc1 -0.347
C=CCOC(=O)[C@@H]1[C@H]2C(=O)O[C@H](c3ccccc3)[C@H](c3ccccc3)N2[C@H](c2ccc(OCCOC(=O)[C@H]3C[C@H]4C(=O)N[C@@H](CC(C)C)C(=O)N4[C@H]3c3ccc(O)cc3)cc2)[C@@]12C(=O)Nc1ccc(I)cc12 2.44
O=C(CS)NCCCCCCNC(=O)[C@@H]1C[C@@H]2C(=O)N3CCC[C@H]3C(=O)N2[C@@H]1c1cccc(OCCO)c1 0.42
COc1ccccc1CN1C(=O)c2ccccc2[C@@H](C(=O)NC(C)C)[C@@H]1c1ccc(CO)cc1 -0.963
C=CCOC(=O)[C@@H]1[C@H]2C(=O)O[C@H](c3ccccc3)[C@H](c3ccccc3)N2[C@H](c2ccc(OCCOC(=O)[C@H]3C[C@H]4C(=O)N[C@@H](CCCCNC(C)=O)C(=O)N4[C@H]3c3cccc(OCCO)c3)cc2)[C@@]12C(=O)Nc1ccc(I)cc12 4.17
O=C1OCC=C[C@H]2OC34C=CCN(Cn5nnc6ccccc65)C(=O)[C@H]3N(CCCCCCO)C(=O)[C@@H]4[C@@H]12 (stereo not given in full) 0.481
COC(=O)Cn1c(C(=O)N2CCCC2)cc2c1C[C@H]1CN(C(=O)c3ccccc3)[C@@](Cc3ccc(F)cc3)(C(=O)OC)[C@@H]21 0.756
COc1cc(OC)c(C(O)C2C=CC3C(=O)N(c4ccccc4)C(=O)C3N2Nc2ccc(C#N)cc2)cc1Br (stereo not given) 0.984
COc1ccc([Si](C)(C)[C@@H]2[C@@H](CC(=O)N3CCC[C@H]3CO)O[C@]3(C(=O)N(Cc4ccc(N5C(=O)c6cccc7cccc5c67)cc4)c4ccccc43)[C@H]2C)cc1 -0.012
CC=CC(O)C1C=CC2C(=O)N(c3ccccc3)C(=O)C2N1Nc1ccccc1 (stereo not given) 1.89
CC(C)C(=C=CC[C@@H](O)c1ccccc1OCCO)C[C@@H](O)COCc1ccccc1 0.354
CC(C)(C)N1CC=CC23O[C@@H]4C=CCOC(=O)[C@@H]4[C@H]2C(=O)N(CCCO)[C@@H]3C1=O (stereo not given in full) -0.317
COc1c(C)cc(-c2cc3c(c(-c4ccccc4)n2)[Si](C(C)C)(C(C)C)OC3)cc1C 0.173
Cc1ccc(S[C@]2(C(=O)NCC(C)C)CC(=O)N(Cc3ccccc3Cl)[C@@H]2c2ccc(CO)cc2I)cc1 0.82
O=C1O[C@@H](c2ccccc2)[C@@H](c2ccccc2)N2[C@@H](c3ccccc3OCCO)[C@]3(C(=O)Nc4ccc(C#CC5=CCCCC5)cc43)[C@@H](C(=O)NC[C@H](O)c3ccccc3)[C@H]12 0.787
O=C(O)[C@H](Cc1ccccc1)n1cc(-c2ccccn2)nn1 -0.476
CC1CC/C=C\[C@H]2OC34C=CCN(CCN5CCOCC5)C(=O)[C@H]3N(CCO)C(=O)[C@@H]4C2C(=O)O1 (stereo not given in full) 0.826
